We go through 15 compounds from PubChem BioAssay (NCI).

About 83,000 compounds went through this panel and 20% of them were active in at least one assay; those are over-represented in the sample as a whole.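 Activity criterion: percent growth below 10, measured after cells in 96-well plates were exposed to a single compound concentration for 48 hours.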 Unmarked numbers belong to inactive results. Active and inactive are the calls of the source.

In this assay the test system is EKVX NSCLC. Nature of the assay: NCI-60 one-dose screen, 48 h (100 = growth as untreated, 0 = no growth, -100 = all killed). The settings on record: 10 µM unless noted.
For the compound `C[n+]1c(/C=C/c2c(O)ccc3ccccc23)ccc2ccccc21`, the growth is 44.8%. As for `COc1ccc(-c2cn(-c3cccc(C(=O)/C=C/c4cc(OC)c(OC)c(OC)c4)c3)c(=O)[nH]2)cc1OC`, the growth was 98%. Then `C=C[C@@H]1C[C@H](O)Cc2c(C)cc(C)cc2N1`, with 86.9%; and `O=C(O)Cc1cccc(=O)c(O)c1C(=O)O`, with 110%; and `COc1cc(/C=C/C(=O)c2ccc(Nc3ncnc4cc(OC)c(OC)cc34)cc2)cc(OC)c1`, with 101%.

As to `COc1cc(/C=C/C(=O)c2cccc(-n3cc(-c4cc(OC)c(OC)c(OC)c4)[nH]c3=O)c2)cc(OC)c1OC`, the growth is 51.6%. In the case of `COC1=C(OC)C(=O)C(CCCCCCCCCC[P+](c2ccccc2)(c2ccccc2)c2ccccc2)=C(C)C1=O`, the growth was -6.16% (active). As for `C=C[C@@H]1C[C@H](O)Cc2ccccc2N1`, the figure is 107%; as for `CCN1C(=O)N(CC)C2C1NN=c1s/c(=C\c3cccnc3)c(=O)n12` (stereo not given), 45.5%; as for `O=S(=O)(CC(O)(c1ccccc1)c1ccccc1)CC(O)(c1ccccc1)c1ccccc1`, 73.8%. For the compound `CCN(CC)CCCC(C)Nc1c2ccc(Cl)cc2nc2cc(OC)c(OC)cc12` (stereo not given), the growth was 53.7%.

With `CCCCCCCCCCCC(=O)NCCC[N+](C)(C)CC(=O)[O-]`, the growth was 103%.

On to `CCOC(=O)/C(C#N)=C1/C(=O)Nc2ccccc21`, for which the growth is 117%. Then `Cn1c(=O)c2[nH]c(C3CC=CCC3)nc2n(C)c1=O` (stereo not given), with 113%; and `O=[N+]([O-])c1cc(S(=O)(=O)Oc2ccccc2)ccc1Cl`, with 65%.
